ALOX12 inhib – inhibitors of human 12-lipoxygenase (ALOX12). Potency, µM (series often up to 57.1 µM), for inactives: top-dose activity change, negative = inhibition, hits mostly inhibitors. AID 1452. actives 0.12% (n = 150,000). purified 12-hLO, xylenol orange hydroperoxide absorbance; active means well fitted inhibition curve with a large enough effect; inconclusive means small, poorly fitted or top-dose-only effect; further: potency means the concentration at half of the fitted maximal effect; nearly all actives have a fitted effect of over 55% in size
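Hydroperoxide formation by human 12-lipoxygenase from 40 uM arachidonic acid was followed colorimetrically via ferric-xylenol orange complex, using the 573/405 nm absorbance ratio. Enzyme concentration was 150 nM, with 30 min reaction at room temperature.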
Lamin A splicing – LMNA splicing modulation; actives 0.01% (n = 200,000); AID 1487; HeLa LMNA splicing GFP/RFP minigene ratio, 48 h; Potency, µM (top dose mostly 46.1 µM), inactives show top-dose ratio change, negative = inhibition, actives largely listed as inhibitors; active means well fitted inhibition curve with a large enough effect in the signal ratio, with a control signal flat, not every such curve was filed as active; inconclusive means small, poorly fitted or top-dose-only effect, or effect the other way, or a change in a side signal; the % refers to the signal ratio; further: potency means the concentration at half of the fitted maximal effect
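S3 HeLa cells stably expressing lamin A-EGFP splicing minigene plus DsRed2, 600 cells/well, 48 h compound exposure at 37C. Laser-scanning cytometry; analysed as GFP (500-530 nm)/RFP (575-640 nm) total intensity ratio; 0.5% DMSO vehicle.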
HPGD inh – inhibitors of human 15-hydroxyprostaglandin dehydrogenase (HPGD) | P15428 | purified HPGD, NADH fluorescence kinetic, PGE2 substrate | Potency, µM, inactives show top-dose activity change, negative = inhibition, actives largely listed as inhibitors | actives 4.3% (n = 150,000) | AID 894; further: potency means the concentration at half of the fitted maximal effect
Target sequence (P15428 whole entry, looked up): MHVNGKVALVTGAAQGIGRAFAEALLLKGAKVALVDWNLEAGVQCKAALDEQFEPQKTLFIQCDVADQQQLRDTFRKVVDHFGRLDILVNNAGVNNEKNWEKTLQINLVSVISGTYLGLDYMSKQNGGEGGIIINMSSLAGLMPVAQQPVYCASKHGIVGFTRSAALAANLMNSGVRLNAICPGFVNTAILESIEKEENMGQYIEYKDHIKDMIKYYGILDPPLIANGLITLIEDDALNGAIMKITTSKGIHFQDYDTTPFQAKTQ
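NADH formation kinetics: reaction with 30 uM PGE2 and 1 mM NAD+ (final), 20 nM enzyme, Tris-HCl pH 8 with Tween 20, after 15 min compound preincubation at room temperature. Fluorescence change, last versus first of five reads.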
PNC inhibitor – inhibitors of perinucleolar compartment assembly | PC3M PTB-GFP, PNC prevalence imaging, 16 h; active compounds read low | activity change (PNC), negative = inhibition, % at 10 µM | actives 3.1% (n = 140,000) | AID 2417;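 active means readout at or below -70, meaning at least 70% loss of cells showing the perinucleolar compartment, a nuclear body marking cancer cells; inconclusive means readout between -30 and a set limit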;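 further: plate controls were DMSO wells for no effect and camptothecin positive control wells for full effect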
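Read-out is percentage of cells bearing a perinucleolar compartment, from automated 20x imaging of fixed, Hoechst-stained PC3M PTB-GFP cells. Cells were seeded 4 h, then exposed 16 h to compound (23 nl of library stock) in duplicate plates.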
ALDH1A1 block – ALDH1A1 (human) enzyme inhibition; P00352; Purified ALDH1A1, NADH fluorescence, propionaldehyde substrate; Potency, µM (highest dose often 75.3 µM), inactives show top-dose activity, negative = inhibition, hits mostly inhibitors; actives 7.3% (n = 220,000);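 further: potency means the concentration at half of the fitted maximal effect; plate controls were no enzyme wells and a reference inhibitor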
* hit, by the source's call; ? = inconclusive; nt = no result given; [ ] = remark or other dose. Sampled rows, rich in hits. Any-hit rate of the full collection: about 10%. Unless noted, the call rests on the fitted dose curve; in most records, active means well fitted inhibition curve with a large enough effect (not every such curve was filed as active); inconclusive means small, poorly fitted or top-dose-only effect, or another doubt; inactive means no such curve, though single readings can be large or run the other way. Unless noted, on the % scale 0 is the no-effect control and ±100 the full control effect.

SMILES	ALOX12 inhib	Lamin A splicing	HPGD inh	PNC inhibitor	ALDH1A1 block
N#Cc1c(NC(=O)COC(=O)c2ccc(S(=O)(=O)N3CCCC3)cc2)sc2c1CCCCC2	2%	-13%	nt	-14	10µM*
NC(Cc1cc(I)c(Oc2cc(I)c(O)c(I)c2)c(I)c1)C(=O)O (configuration not stated)	-14%	nt	-17%	nt	16µM*
O=C(c1cnn(-c2ccccc2)c1)c1ccccc1O	1%	-6%	13µM*	-29	-2%
COc1cc(C(=O)NNC(=O)Nc2ccc([N+](=O)[O-])cc2)cc(OC)c1OC	nt	nt	nt	nt	-1%
O=P(c1ccccc1)(c1ccccc1)N(c1ccccc1)c1ccccc1	3%	-10%	-14%	41	0%
COc1ccc(Oc2coc3cc(OC(=O)/C=C/c4ccc(F)cc4)ccc3c2=O)cc1	0%	-1%	nt	35	3%
COc1cccc(NC(=S)N2CCN(Cc3ccccc3)CC2)c1	1%	-11%	-4%	103	1%
CC(=O)NNC(=S)NC(=O)c1ccc(C)cc1	nt	31%[46 µM]	nt	nt	?
COc1ccccc1NC(=O)CN1CC(=O)Nc2ccccc21	nt	-6%[46 µM]	nt	nt	3.5µM*
CC(COc1ccc(/C=C/c2ccccc2)cc1)[N+](C)(C)C (configuration not stated)	nt	?	?	nt	-8%
COc1ccc(C(C)=O)cc1CN(C)C	1%	-5%	-4%	-2	8.9µM*
O=C(O)c1cc(NCc2ccc3c(c2)OCO3)ccc1N1CCOCC1	-3%	4%	-21%	10	?
CS(=O)(=O)Nc1cccc(-c2ccc3ncnc(NC4CCNCC4)c3c2)c1	nt	7%	nt	nt	?
Cc1cc(/C=c2/sc3nc4ccccc4n3c2=O)c(C)n1-c1ccccn1	-15%	-5%	-11%	-8	13µM*
Cc1ccc(NC(=O)CN2C(=O)S/C(=C\c3ccc(-c4cccc(C(=O)O)c4C)o3)C2=O)cc1	-6%	-6%	10µM*	-5	?
Cc1ccc(OCC(=O)Sc2ccc(C)cc2)cc1	-5%	3%	?	67	8%
COC(=O)[C@@H](c1ccccc1Cl)N1CCc2sccc2C1	nt	nt	nt	nt	-1%
Cc1cccc(NC2=NCC(=O)N2Cc2ccccc2)c1	2%	-9%	-10%	39	25µM*
CC(C)CNc1nc2ncnc(N)c2[nH]1	0%[11.4 µM]	nt	-5%	nt	-10%[13.5 µM]
COC(=O)c1ccc(-c2nc(O)c(C)s2)cc1	nt	?	nt	nt	20µM*
COC(=O)c1ccc(C2/C(=C(/O)c3ccc(OC)cc3)C(=O)C(=O)N2Cc2ccco2)cc1 (configuration not stated)	-10%	?	-11%	-5	18µM*
COc1ccccc1NC(=O)N1c2ccc(F)cc2CCC1C (configuration not stated)	6%	12%	-5%	11	22µM*
Cc1ccc(-c2csc3ncn(-n4c(C)ccc4C)c(=O)c23)o1	-29%	?	28µM*	?	32µM*
O=C(c1csnn1)N1CCC2(CC1)CCN(c1ccncc1)CC2	0%	nt	-3%	nt	1%
O=C1NC(=S)/C(=C\c2ccc(-c3ccccc3Cl)o2)S1	-9%	?	16µM*	16	?
SMILES	ALOX12 inhib	Lamin A splicing	HPGD inh	PNC inhibitor	ALDH1A1 block
COC(=O)c1ccc2c(=O)n(CCCCCC(=O)NCc3ccc(OC)cc3)c(=O)[nH]c2c1	nt	10%[46 µM]	nt	nt	nt
COc1ccc(CC(=O)NCCc2csc(-c3cccc(C)c3)n2)cc1	nt	-5%[46 µM]	nt	nt	nt
COC(=O)CSc1nnc(C2COc3ccccc3O2)n1-c1ccccc1 (configuration not stated)	-7%	0%	6%	19	-8%
CC(C)(C)n1nnnc1C(c1cccs1)N1CCCC2(CCCCC2)C1 (configuration not stated)	2%	?	-8%	-11	5%
Cc1ccc(O)c(N=Cc2cc(Cc3ccccc3)cc([N+](=O)[O-])c2O)c1	nt	?	nt	nt	14µM*
COc1ccc(C2OC(=O)CC2C(=O)NCc2ccc(Cl)cc2)cc1OC (configuration not stated)	nt	nt	nt	nt	1%
Cc1ccc(Nc2nc(=O)c3cccnc3s2)cc1	-2%	?	-29%	23	0%
Nc1nccc(Nc2ccc(S(N)(=O)=O)cc2)n1	0%[11.4 µM]	nt	0%	nt	10%[13.5 µM]
CCN(CC)CCN1C(=O)C(O)=C(C(=O)c2cccs2)C1c1ccccn1 (configuration not stated)	0%	-5%	-24%	16	18µM*
Cn1c(SCC(=O)Nc2ccc3c(c2)oc2ccccc23)nnc1-c1ccccc1	-3%	16%	-7%	5	25µM*
Cc1c(NC(=O)CSc2ccc(Cl)cc2)cccc1-c1nc2cc(Cl)ccc2o1	0%	-3%	-12%	-113*	20%
Cc1ccc(C)c(C(=O)CSc2n[nH]c(C(C)C)n2)c1	-2%	?	16µM*	-8	-5%
O=C(CSc1cccc2cccc(Cl)c12)OCC(=O)N1CCN(C(=O)c2ccco2)CC1	-4%	1%	?	-8	11µM*
O=C1c2cccc3cccc(c23)C(=O)N1c1ccncc1	4%	-8%	?	-100*	?
Cc1nc2sccn2c1P(c1c(C)nc2sccn12)c1c(C)nc2sccn12	?	-2%	4%	-80*	10%
Fc1ccc2c(c1)/C(=N/Nc1ccccn1)CCS2	nt	-14%[46 µM]	nt	nt	?
COc1ccc(N2C(=O)CCC(C(=O)Nc3cccc(C)n3)C2c2ccc(OC)c(OC)c2)cc1 (configuration not stated)	9%	-3%	-4%	-14	22µM*
Cc1cc(C)n2nc(SCc3nnc(SCc4ccccc4C)s3)nc2n1	-5%	?	25µM*	?	13%
CCOC(=O)c1c(C)[nH]c(C)c1C(=O)CSc1nnc(-c2ccncc2)n1Cc1ccccc1	8%	4%	-19%	-10	-1%
CCOC(=O)c1c(NC(=O)Cn2cnc([N+](=O)[O-])n2)sc(C)c1C	nt	nt	nt	nt	32µM*
O=C1c2cccc3cccc(c23)C(=O)N1c1cccnc1	-5%	14%	nt	25	3%
CC(C)(C)C(=O)Nc1sc2c(c1C#N)CCCCC2	0%	-2%	-16%	32	-2%
COc1ccc(-n2c(N3CCN(C)CC3)nc3sc4c(c3c2=O)CCCCC4)cc1	-5%	-5%	?	-16	2.8µM*
Cc1ccc(C2C(C(=O)c3cc4ccccc4o3)=C(O)C(=O)N2CCN2CCOCC2)o1 (configuration not stated)	-4%	-6%	-24%	-5	14µM*
O=C(CC1N=C2c3ccccc3N=C(SCc3cccc(Cl)c3)N2C1=O)NC1CCCCC1 (configuration not stated)	nt	-13%[46 µM]	nt	nt	nt
CCCS(=O)(=O)c1nc(S(=O)(=O)c2ccc(C)cc2)c(NCCN2CCOCC2)s1	-6%	2%	-5%	-107*	14µM*
O=C(Nc1ccc(S(=O)(=O)Nc2ncccn2)cc1)c1ccc(S(=O)(=O)N2CCCC2)cc1	nt	?	nt	nt	25µM*
c1ccc(CCc2nn3c(Cc4ccccc4)nnc3s2)cc1	-2%	10%	11µM*	-13	8.9µM*
COC(=O)c1c(NC(=O)CS(=O)(=O)c2ccc(C)cc2)sc2c1CCCCC2	nt	-9%[46 µM]	nt	nt	nt

Screens deposited in PubChem by National Center for Advancing Translational Sciences (NCATS).
